Our source for the binding signal values is patent US20050118148, “Compositions and methods related to mammalian Maf-A” (published 2005).

In this test the target is RIPE3b1 activator (MafA, endogenous) (Mus musculus, UniProt Q8CF90 SEQ:1-359). The experiment in a line: competition; B4/5 roughly 20-fold more effective competitor than B4. To be noted: protein: extract; tags: beta cell line nuclear extract (betaTC-3, Min6); label: 32P; dsDNA, one strand shown. How it is done: To define the factors associated with B4 and B5 mediated regulation, gel shift experiments were performed with probes spanning B4, B5, and B4+B5 (B4/5) and βTC-3 or MIN6 cell nuclear extracts (FIG. 12). Two common protein-DNA complexes were detected with the B4 and B4+B5 probes (labeled as A and B in FIG. 12B), whereas no binding was found with B5 (data not shown). The binding affinity of B4 and B4/5 for these complexes was determined with the wild type and B4+B5 double mutant site (B4+B5MT) competitors.
RIPE3b1 activator (MafA, endogenous), sequence (Q8CF90 whole entry): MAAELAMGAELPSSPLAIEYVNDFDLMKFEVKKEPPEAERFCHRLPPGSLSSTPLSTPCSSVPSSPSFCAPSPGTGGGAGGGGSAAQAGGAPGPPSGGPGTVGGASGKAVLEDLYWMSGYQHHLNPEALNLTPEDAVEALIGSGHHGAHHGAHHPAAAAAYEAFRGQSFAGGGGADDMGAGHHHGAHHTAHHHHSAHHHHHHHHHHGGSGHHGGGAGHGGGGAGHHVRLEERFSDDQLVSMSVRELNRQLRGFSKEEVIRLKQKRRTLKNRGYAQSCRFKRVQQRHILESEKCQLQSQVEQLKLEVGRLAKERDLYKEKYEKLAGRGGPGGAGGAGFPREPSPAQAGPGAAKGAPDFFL
As to AGCTTTCTTTTTGCAAAGCACAGCAT, the binding signal is around 20 fold.
